In publication PMC12529666, “Dysregulation of AGO2-miRNA dynamics underlies the AGO2-associated Lessel–Kreienkamp syndrome”:

B1: GTGTCTTG (ssRNA)
RNA 1: GAGUUCUACAGUCCGACGAUCCCAACGUGUCUUGCACCUGGAAUUCUCGGGUGCCAA
RNA 2: UGGAGUGUGACAAUGGUGUUUG
DNA 1: GATCGTCGGACTGTAGAACTC
DNA 2: TTGGCACCCGAGAATTCCA
modifications: constant regions annealed to DNA blockers; guide miR-122 5' phosphate
B2: GTACCTTG (ssRNA)
RNA 1: GAGUUCUACAGUCCGACGAUCCCAACGUACCUUGCACCUGGAAUUCUCGGGUGCCAA
RNA 2: UGGAGUGUGACAAUGGUGUUUG
DNA 1: GATCGTCGGACTGTAGAACTC
DNA 2: TTGGCACCCGAGAATTCCA
modifications: constant regions annealed to DNA blockers; guide miR-122 5' phosphate
B3: ATGCTTTG (ssRNA)
RNA 1: GAGUUCUACAGUCCGACGAUCCCAACAUGCUUUGCACCUGGAAUUCUCGGGUGCCAA
RNA 2: UGGAGUGUGACAAUGGUGUUUG
DNA 1: GATCGTCGGACTGTAGAACTC
DNA 2: TTGGCACCCGAGAATTCCA
modifications: constant regions annealed to DNA blockers; guide miR-122 5' phosphate
B4: ACGTCTTG (ssRNA)
RNA 1: GAGUUCUACAGUCCGACGAUCCCAACACGUCUUGCACCUGGAAUUCUCGGGUGCCAA
RNA 2: UGGAGUGUGACAAUGGUGUUUG
DNA 1: GATCGTCGGACTGTAGAACTC
DNA 2: TTGGCACCCGAGAATTCCA
modifications: constant regions annealed to DNA blockers; guide miR-122 5' phosphate
B5: ATGTCTCG (ssRNA)
RNA 1: GAGUUCUACAGUCCGACGAUCCCAACAUGUCUCGCACCUGGAAUUCUCGGGUGCCAA
RNA 2: UGGAGUGUGACAAUGGUGUUUG
DNA 1: GATCGTCGGACTGTAGAACTC
DNA 2: TTGGCACCCGAGAATTCCA
modifications: constant regions annealed to DNA blockers; guide miR-122 5' phosphate
B6: ATGTCCTG (ssRNA)
RNA 1: GAGUUCUACAGUCCGACGAUCCCAACAUGUCCUGCACCUGGAAUUCUCGGGUGCCAA
RNA 2: UGGAGUGUGACAAUGGUGUUUG
DNA 1: GATCGTCGGACTGTAGAACTC
DNA 2: TTGGCACCCGAGAATTCCA
modifications: constant regions annealed to DNA blockers; guide miR-122 5' phosphate
B7: GTGTCTCG (ssRNA)
RNA 1: GAGUUCUACAGUCCGACGAUCCCAACGUGUCUCGCACCUGGAAUUCUCGGGUGCCAA
RNA 2: UGGAGUGUGACAAUGGUGUUUG
DNA 1: GATCGTCGGACTGTAGAACTC
DNA 2: TTGGCACCCGAGAATTCCA
modifications: constant regions annealed to DNA blockers; guide miR-122 5' phosphate
B8: ATATTCCG (ssRNA)
RNA 1: GAGUUCUACAGUCCGACGAUCCCAACAUAUUCCGCACCUGGAAUUCUCGGGUGCCAA
RNA 2: UGGAGUGUGACAAUGGUGUUUG
DNA 1: GATCGTCGGACTGTAGAACTC
DNA 2: TTGGCACCCGAGAATTCCA
modifications: constant regions annealed to DNA blockers; guide miR-122 5' phosphate
B9: ACATCTTG (ssRNA)
RNA 1: GAGUUCUACAGUCCGACGAUCCCAACACAUCUUGCACCUGGAAUUCUCGGGUGCCAA
RNA 2: UGGAGUGUGACAAUGGUGUUUG
DNA 1: GATCGTCGGACTGTAGAACTC
DNA 2: TTGGCACCCGAGAATTCCA
modifications: constant regions annealed to DNA blockers; guide miR-122 5' phosphate
B10: GCATCTTG (ssRNA)
RNA 1: GAGUUCUACAGUCCGACGAUCCCAACGCAUCUUGCACCUGGAAUUCUCGGGUGCCAA
RNA 2: UGGAGUGUGACAAUGGUGUUUG
DNA 1: GATCGTCGGACTGTAGAACTC
DNA 2: TTGGCACCCGAGAATTCCA
modifications: constant regions annealed to DNA blockers; guide miR-122 5' phosphate
B11: ACATTCTA (ssRNA)
RNA 1: GAGUUCUACAGUCCGACGAUCCCAACACAUUCUACACCUGGAAUUCUCGGGUGCCAA
RNA 2: UGGAGUGUGACAAUGGUGUUUG
DNA 1: GATCGTCGGACTGTAGAACTC
DNA 2: TTGGCACCCGAGAATTCCA
modifications: constant regions annealed to DNA blockers; guide miR-122 5' phosphate
B12: ATACTCTA (ssRNA)
RNA 1: GAGUUCUACAGUCCGACGAUCCCAACAUACUCUACACCUGGAAUUCUCGGGUGCCAA
RNA 2: UGGAGUGUGACAAUGGUGUUUG
DNA 1: GATCGTCGGACTGTAGAACTC
DNA 2: TTGGCACCCGAGAATTCCA
modifications: constant regions annealed to DNA blockers; guide miR-122 5' phosphate

Tests used:
Experiment in all cases: RNA Bind-n-Seq (nitrocellulose filter binding and sequencing); miR-122 guide loaded in AGO2; 60 min incubation; 30 mM Tris pH 8.0, 100 mM potassium acetate, 2 mM magnesium acetate, 0.5 mM TCEP, 0.005% NP-40, 0.01 mg/ml yeast tRNA; 3 nM AGO2-miR-122, 100 nM RNA library; 60; high values mean tight binding
Settings in all cases: protein: recombinant; tags: His6 (N-terminal, pFastBac HTA)
AGO2 L192P = AGO2 L192P (Homo sapiens, UniProt Q9UKV8 1-859, L192P;S387D;S824A;S828D;S831D;S834A)
Outline: (§1)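 His-tagged AGO2 was expressed in Sf9 insect cells by baculovirus, loaded with a synthetic guide RNA, and purified by Ni-NTA and a biotinylated capture oligo. Bound RNA was extracted, reverse-transcribed, barcode-amplified and Illumina-sequenced. Fold enrichment is each sequence's read fraction divided by its input-library read fraction.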

AGO2 A367P = AGO2 A367P (Homo sapiens, UniProt Q9UKV8 1-859, A367P;S387D;S824A;S828D;S831D;S834A)
Outline: as §1

AGO2 T357M = AGO2 T357M (Homo sapiens, UniProt Q9UKV8 1-859, T357M;S387D;S824A;S828D;S831D;S834A)
Outline: as §1

AGO2 F182del = AGO2 F182del (Homo sapiens, UniProt Q9UKV8 1-859, S387D;S824A;S828D;S831D;S834A;del182-182)
Outline: as §1

AGO2 A367P, sequence (Q9UKV8 whole entry A367P/S387D/S824A/S828D/S831D/S834A): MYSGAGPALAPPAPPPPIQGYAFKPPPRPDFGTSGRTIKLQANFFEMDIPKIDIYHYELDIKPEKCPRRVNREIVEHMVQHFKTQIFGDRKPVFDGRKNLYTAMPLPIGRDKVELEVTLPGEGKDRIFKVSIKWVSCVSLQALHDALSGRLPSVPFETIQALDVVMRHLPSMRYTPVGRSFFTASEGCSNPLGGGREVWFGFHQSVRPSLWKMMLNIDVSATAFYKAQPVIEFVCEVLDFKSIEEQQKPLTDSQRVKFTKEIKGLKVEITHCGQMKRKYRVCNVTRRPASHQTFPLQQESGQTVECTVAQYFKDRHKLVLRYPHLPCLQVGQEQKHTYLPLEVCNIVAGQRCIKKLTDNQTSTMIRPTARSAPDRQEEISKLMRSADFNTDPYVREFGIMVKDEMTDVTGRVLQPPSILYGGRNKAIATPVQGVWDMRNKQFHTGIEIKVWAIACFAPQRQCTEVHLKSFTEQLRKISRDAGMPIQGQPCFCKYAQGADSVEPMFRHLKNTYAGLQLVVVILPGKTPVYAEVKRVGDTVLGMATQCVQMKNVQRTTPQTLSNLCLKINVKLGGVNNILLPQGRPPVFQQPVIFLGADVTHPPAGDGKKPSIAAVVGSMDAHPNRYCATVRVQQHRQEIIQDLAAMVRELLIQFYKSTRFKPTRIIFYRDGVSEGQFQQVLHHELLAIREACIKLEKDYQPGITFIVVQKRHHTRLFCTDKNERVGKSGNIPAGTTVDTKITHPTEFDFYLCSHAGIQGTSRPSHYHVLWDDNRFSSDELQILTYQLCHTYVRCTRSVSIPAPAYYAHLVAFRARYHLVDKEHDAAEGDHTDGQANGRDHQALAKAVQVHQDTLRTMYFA
AGO2 L192P, sequence (Q9UKV8 whole entry L192P/S387D/S824A/S828D/S831D/S834A): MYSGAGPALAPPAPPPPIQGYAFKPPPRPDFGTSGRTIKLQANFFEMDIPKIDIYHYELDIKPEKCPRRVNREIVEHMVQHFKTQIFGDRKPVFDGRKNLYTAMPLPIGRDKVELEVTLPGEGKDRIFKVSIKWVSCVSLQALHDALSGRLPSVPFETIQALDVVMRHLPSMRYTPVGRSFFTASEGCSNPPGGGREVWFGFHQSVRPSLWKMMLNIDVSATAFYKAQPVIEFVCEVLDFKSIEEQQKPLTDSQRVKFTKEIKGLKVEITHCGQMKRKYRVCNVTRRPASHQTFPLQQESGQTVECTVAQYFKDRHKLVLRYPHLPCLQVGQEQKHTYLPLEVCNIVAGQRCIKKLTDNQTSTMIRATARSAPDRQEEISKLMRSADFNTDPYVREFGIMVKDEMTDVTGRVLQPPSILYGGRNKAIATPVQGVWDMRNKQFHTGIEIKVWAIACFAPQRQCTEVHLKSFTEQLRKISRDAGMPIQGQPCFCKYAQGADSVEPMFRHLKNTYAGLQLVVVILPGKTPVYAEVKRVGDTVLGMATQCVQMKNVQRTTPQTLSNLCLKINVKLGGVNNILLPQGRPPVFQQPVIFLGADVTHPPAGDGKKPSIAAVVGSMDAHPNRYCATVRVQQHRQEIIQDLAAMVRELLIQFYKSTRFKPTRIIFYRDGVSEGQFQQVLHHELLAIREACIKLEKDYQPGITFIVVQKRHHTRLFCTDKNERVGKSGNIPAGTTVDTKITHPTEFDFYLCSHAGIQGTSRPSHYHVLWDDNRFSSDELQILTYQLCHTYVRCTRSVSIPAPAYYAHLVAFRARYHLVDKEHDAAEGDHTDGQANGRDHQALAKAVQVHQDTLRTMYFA
AGO2 T357M, sequence (Q9UKV8 whole entry T357M/S387D/S824A/S828D/S831D/S834A): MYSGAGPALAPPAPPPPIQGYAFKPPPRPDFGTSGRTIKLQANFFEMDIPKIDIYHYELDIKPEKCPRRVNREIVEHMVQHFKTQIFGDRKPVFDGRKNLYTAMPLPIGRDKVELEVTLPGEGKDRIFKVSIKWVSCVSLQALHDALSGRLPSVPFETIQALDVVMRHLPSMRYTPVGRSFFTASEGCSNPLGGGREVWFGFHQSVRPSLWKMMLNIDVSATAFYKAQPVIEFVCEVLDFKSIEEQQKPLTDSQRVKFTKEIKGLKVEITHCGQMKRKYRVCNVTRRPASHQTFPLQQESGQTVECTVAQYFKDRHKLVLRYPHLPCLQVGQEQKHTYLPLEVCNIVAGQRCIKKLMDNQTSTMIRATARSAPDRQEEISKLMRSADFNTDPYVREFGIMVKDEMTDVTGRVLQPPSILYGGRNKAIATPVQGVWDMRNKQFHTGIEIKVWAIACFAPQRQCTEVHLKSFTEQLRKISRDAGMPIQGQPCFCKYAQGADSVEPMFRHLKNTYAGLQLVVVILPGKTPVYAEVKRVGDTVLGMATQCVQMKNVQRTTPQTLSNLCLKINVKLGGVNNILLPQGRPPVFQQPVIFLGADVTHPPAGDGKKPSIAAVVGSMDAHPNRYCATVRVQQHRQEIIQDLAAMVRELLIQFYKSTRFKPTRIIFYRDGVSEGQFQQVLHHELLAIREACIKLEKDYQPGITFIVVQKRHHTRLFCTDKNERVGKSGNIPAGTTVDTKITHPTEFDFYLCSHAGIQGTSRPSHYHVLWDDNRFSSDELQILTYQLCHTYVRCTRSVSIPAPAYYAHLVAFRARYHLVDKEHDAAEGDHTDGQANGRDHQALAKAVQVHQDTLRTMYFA
AGO2 F182del, sequence (Q9UKV8 other isoform, or with tags, fused parts or gaps S387D;S824A;S828D;S831D;S834A;del182-182): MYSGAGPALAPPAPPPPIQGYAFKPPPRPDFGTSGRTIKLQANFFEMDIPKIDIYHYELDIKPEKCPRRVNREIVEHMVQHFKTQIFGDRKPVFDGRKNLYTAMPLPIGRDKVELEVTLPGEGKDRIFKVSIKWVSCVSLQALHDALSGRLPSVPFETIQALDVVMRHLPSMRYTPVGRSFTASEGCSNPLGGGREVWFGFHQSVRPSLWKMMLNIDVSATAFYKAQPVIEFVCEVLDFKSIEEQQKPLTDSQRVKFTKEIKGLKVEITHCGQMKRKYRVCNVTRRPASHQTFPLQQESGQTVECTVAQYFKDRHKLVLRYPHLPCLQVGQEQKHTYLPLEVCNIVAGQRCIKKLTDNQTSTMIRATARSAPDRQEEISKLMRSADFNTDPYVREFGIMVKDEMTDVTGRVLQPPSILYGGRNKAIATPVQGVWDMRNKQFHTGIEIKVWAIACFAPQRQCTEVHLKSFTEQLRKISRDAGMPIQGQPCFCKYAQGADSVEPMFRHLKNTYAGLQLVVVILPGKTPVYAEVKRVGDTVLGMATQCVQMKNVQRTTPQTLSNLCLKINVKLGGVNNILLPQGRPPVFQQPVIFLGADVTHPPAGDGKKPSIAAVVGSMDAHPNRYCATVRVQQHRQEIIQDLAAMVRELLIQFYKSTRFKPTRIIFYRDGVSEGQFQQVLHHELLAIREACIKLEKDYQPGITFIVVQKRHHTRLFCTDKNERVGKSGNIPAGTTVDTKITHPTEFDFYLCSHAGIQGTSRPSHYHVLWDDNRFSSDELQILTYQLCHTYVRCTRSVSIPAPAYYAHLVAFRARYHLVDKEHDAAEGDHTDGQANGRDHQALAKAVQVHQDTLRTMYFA

Row | Binder | binding signal (AGO2 L192P) | binding signal (AGO2 A367P) | binding signal (AGO2 T357M) | binding signal (AGO2 F182del)
1 | B1 | 0.335 fold enrichment over input | 0.131 fold enrichment over input | 0.447 fold enrichment over input | 
2 | B2 | 0.347 fold enrichment over input | 0.128 fold enrichment over input | 0.482 fold enrichment over input | 
3 | B3 | 0.354 fold enrichment over input | 0.12 fold enrichment over input | 0.455 fold enrichment over input | 
4 | B4 | 0.319 fold enrichment over input | 0.134 fold enrichment over input | 0.501 fold enrichment over input | 
5 | B5 | 0.316 fold enrichment over input |  | 0.415 fold enrichment over input | 
6 | B6 | 0.343 fold enrichment over input | 0.122 fold enrichment over input | 0.425 fold enrichment over input | 
7 | B7 | 0.345 fold enrichment over input | 0.125 fold enrichment over input | 0.468 fold enrichment over input | 
8 | B8 | 0.389 fold enrichment over input | 0.136 fold enrichment over input | 0.541 fold enrichment over input | 
9 | B9 | 0.386 fold enrichment over input | 0.135 fold enrichment over input | 0.458 fold enrichment over input | 
10 | B10 | 0.349 fold enrichment over input | 0.123 fold enrichment over input | 0.425 fold enrichment over input | 
11 | B11 | 0.493 fold enrichment over input | 0.178 fold enrichment over input | 0.557 fold enrichment over input | 0.309 fold enrichment over input
12 | B12 | 0.437 fold enrichment over input | 0.187 fold enrichment over input | 0.545 fold enrichment over input | 0.128 fold enrichment over input
